Source: ChEMBL document CHEMBL4513216, “Probing the Open Global Health Chemical Diversity Library for Multistage-Active Starting Points for Next-Generation Antimalarials” (ACS Infect Dis, 2020)
The whole screen tested about 65,000 compounds, of which about 2,100 (3.2%) showed an effect of 50% or more. The median lay at about -52%. The full list was thinned out, with strong results kept by preference.

The compounds below were run on Plasmodium falciparum (assay: Screen against P. falciparum Asexual Blood Stage (ABS), at 5uM). Details: tested at 5 uM.
Type: functional, Dd2

SMILES | INHIBITION [%]
CCNC(=O)[C@@H]1C[C@H](N)CN1Cc1ccc(-c2ccccc2C#N)o1 | -5.25
Cc1cnn(CC(C)NCc2csc(-c3ccco3)n2)c1 (stereo not given) | -84
CCn1ncc2c(C(F)(F)F)cc(-c3ccn(C)n3)nc21 | -88
O=S(=O)(c1ccc(-c2cnco2)cc1)N1CCCC(O)(CO)CC1 (stereo not given) | -40.8
c1cnc(N2CC3(CCN(C4CCOCC4)CC3)c3ccccc32)nc1 | 64
Cc1nc(COC[C@@H]2CCC[C@@]23CN(C)CCO3)cs1 | 15.6
COCCNCc1ccc(OCC(=O)NC(C)(C)C)cc1 | -80.9
Cc1ccc(N2CC[C@H](OCC3CC3)[C@@H]2Cc2cccnc2)nn1 | -79.3
N#Cc1cccc(OCCN2CCCC2C(=O)NC2CC2)c1 (stereo not given) | -14.2
COc1ccc(CCN(C)C2CCCN(Cc3noc(C)n3)C2)cc1 (stereo not given) | 60.6
COCC1CC2(CCN(CC3CC3)CC2)CN1Cc1csc(C)n1 (stereo not given) | 53.4
COc1cccc(CN(C)C(=O)CN2CC(n3nc(C)cc3C)C2)c1 | 63.3
COCc1nc(C(=O)N2CCCC(n3ccnc3)C2)cs1 (stereo not given) | -141
CC(C)=CCN1CCN(Cc2cc(C)c(O)c(C)c2)CC1CCO (stereo not given) | -36
Cc1ccoc1CNCc1nnc2n1CC(C(F)(F)F)CC2 (stereo not given) | -13.5
Fc1cccc(N2C[C@H]3CCN(c4cccnc4)C[C@H]3C2)c1 | 13.9
CC(=O)N1[C@H](CN(C)C)C[C@@H]2CN(C(=O)c3occc3C)CC[C@@H]21 | 55.3
O=C(NCCN1CCC(c2cccs2)CC1)c1ccccc1C(F)(F)F | 34.2
Cc1cc(C)cc(OCCN(C)C2CCOC2=O)c1 (stereo not given) | -68.2
COCC(=O)N[C@@H]1CN(Cc2ccc3c(c2)OCCO3)C[C@H]1O | -66.5
CC1CCC(NCCNC(=O)c2cccs2)CC1 (stereo not given) | 63.7
CN(C)[C@@H]1CCN(S(=O)(=O)C2CC2)[C@H]1Cc1ccccc1 | 64.9
Cc1cc(C(N)=O)nc(C2(C)CCCN2Cc2cnn(C)c2C)n1 (stereo not given) | -80.5
Cc1ccc(CN2CCC3(CCCN(C(=O)N(C)C)C3)C2)cc1 (stereo not given) | -59.2
CN(C)S(=O)(=O)N1CC[C@]2(O)CCN(Cc3cc(F)cc(F)c3)C[C@@H]2C1 | -81.9
O=C(CCNc1ncccn1)N1CCCC(n2cccn2)C1 (stereo not given) | -28.6
COc1cc(CNC(C)c2ccc(F)c(F)c2)cc2c1OCCO2 (stereo not given) | -7.66

SMILES | INHIBITION [%]
CC(C)CC(=O)Nc1cccc(CNCc2cccs2)c1 | -70.1
O=C(c1occc1CN1C(=O)Cc2ccccc21)N1CC(O)C1 | -89.1
COC1CCCN(Cc2cc(O)c3cc(C)cc(C)c3n2)C1 (stereo not given) | -88.5
c1cc(C2CC2)n2cnc(C3CN(Cc4ccncc4)CCO3)c2c1 (stereo not given) | -50
Cc1cc2[nH]c(=O)oc2cc1S(=O)(=O)N1C[C@@H](N(C)C)[C@H](C(C)C)C1 | -101
OC(CN1CCN(CC2CCCCC2)CC1)c1ccccc1 (stereo not given) | 3.94
CCc1noc(C(C)N(C)CC(=O)Nc2ccc(Cl)c(C(F)(F)F)c2)n1 (stereo not given) | -75.8
COC1[C@@H]2CC[C@H]1CN(c1nc(C)nc3sccc13)C2 (stereo not given in full) | -88.3
CCc1cc(C(F)(F)F)n2nc(C3CCCN3C(=O)COC)cc2n1 (stereo not given) | -17.9
CC(NCc1ccc(F)cc1)c1ccc(S(C)(=O)=O)cc1 (stereo not given) | -28.9
Cc1ccc(OCCN2CCCC(c3cc(C(N)=O)[nH]n3)C2)cc1 (stereo not given) | -109
Cn1nc(C(=O)NCc2cccnc2)c2c1CCS(=O)(=O)C2 | -148
O=C1CC(NCc2ncc[nH]2)CN1CCc1cccc(Cl)c1 (stereo not given) | -17.4
CN1[C@@H](C(=O)NCC2CC2)C[C@@H]2CN(Cc3ccoc3)C[C@@H]21 | 30.4
COCC1CC2(CCN(Cc3nccs3)CC2)CN1Cc1ccccn1 (stereo not given) | 1.23
CCn1ccnc1CN(C)c1cc(C2CCCNC2)nc(C)n1 (stereo not given) | -33.9
CCCn1cc(CN2CCC(c3[nH]ncc3S(C)(=O)=O)C2)cn1 (stereo not given) | -45.2
COc1cccc(-c2ccnc(C3CCNCC3)c2)c1 | -73.8
CCN(C(=O)CCOC)C(c1ccc(Cl)cc1)c1ccccn1 (stereo not given) | -56.9
COc1ccccc1C1(CNCc2ccc([S+](C)[O-])cc2)CC1 (stereo not given) | 69.5
c1cnc2c(c1)cc([C@H]1CCCO1)n2CCN1CCCC1 | 21.4
O=C(C[C@@H]1COC[C@H]2CN(CC3CCOCC3)C[C@@H]12)N1CCCCO1 | -22.4
CC(C)Nc1nc2c(c(N(C)C)n1)CCN(Cc1nccn1C)CC2 | 54.5
O=C(CCNCc1cccc(O)c1)N1CCc2sccc2C1 | 52.1
CCc1c(C)nc2cc(C3CCN(Cc4ccccc4F)C3)nn2c1O (stereo not given) | 51.6
C[C@@H]1CCC[C@H](C)N1CC(=O)N1CCc2[nH]c(-c3ccccc3)nc2C1 | -64.1
CN(C)c1ncc(CNC(=O)Nc2ccccc2C(F)(F)F)n1C | -113

SMILES | INHIBITION [%]
Cc1cc(N2CCCN(Cc3ccc(C)o3)CC2)ccn1 | 35.2
COc1ccc(C[C@H]2CN(C3CCOCC3)CC[C@H]2OCC2CC2)cc1 | 68.4
CN(Cc1ccc(F)cc1F)Cc1cc2c(cc1Br)OCCO2 | -30.1
CCn1ncc2c1CN(CCc1cccc(Cl)c1)CC2COC (stereo not given) | -27.5
O=C1CC2(CNCCN(C(=O)Nc3ccccc3)C2)CN1 (stereo not given) | -59.9
c1ccc(OCCNC2=NCCCN2)cc1 | 16.3
COCC(=O)N1CCC2(CCC2NS(=O)(=O)c2ccccc2)CC1 (stereo not given) | -23.9
COc1ccccc1C1(CNc2cn[nH]c(=O)c2Cl)CC1 | -7.64
CCCn1nc2c(cc1=O)CN(c1ncnc3ccsc13)CC2 | -43
CCSCCC(=O)NC1CCN(C(C)c2ccccc2)CC1 (stereo not given) | -58.8
CCCn1ccnc1CN1CCC(O)(CN2CCCCC2)C1 (stereo not given) | 18.6
Cc1nn(C)c2cnn(Cc3ccc(C(=O)NC4CC4)cc3)c12 | -60.4
Cc1ccc(C(C)N(C)Cc2nc3c(cnn3C)c(=O)[nH]2)s1 (stereo not given) | 50
N#Cc1cn(C2CC2)c(=O)n(CC(O)c2ccccc2F)c1=O (stereo not given) | -128
Cc1cc(C(=O)N2CCc3ncc(CN4CCCC4)n3CC2)no1 | -1.1
c1ccc(COC[C@H]2CC[C@H]3[C@H](CCN3Cc3ccccn3)O2)nc1 | -2.2
c1ccc(CN2CCC(NCCc3ccc4c(c3)CCO4)CC2)nc1 | 36
Cc1nn(C)c(N(C)C)c1CNCc1ccccc1CN(C)C | 18.8
Cn1cc(CNCCNc2ncc(Cl)cc2Cl)cn1 | 54
Cc1nc(CN2CCc3ncnc(C)c3CC2)cs1 | -152
COc1ccc(C(CNC(=O)c2c(C)noc2C)N(C)C)cc1 (stereo not given) | -125
CCOCCCC(=O)NCC(c1ccccc1)N1CCc2sccc2C1 (stereo not given) | -59.8
COc1c(CNCc2ccccc2Cn2cncn2)c(C)nn1C | 3.03
CC(C#N)CSc1ccccc1NCC(=O)NC(C1CC1)C1CC1 (stereo not given) | 56.3
Cc1ccc(CN2C[C@@H]3CN(CC4CCOCC4)CCO[C@@H]3C2)s1 | -95.1
Cc1nc(CNC(=O)Nc2ccc(N(C)C)nc2)sc1C | -121
Fc1cccc(CN2CCOC3(COCCN(CC4CC4)C3)C2)c1 (stereo not given) | 63.4

SMILES | INHIBITION [%]
N#CCCN(C(=O)CN1CCCC1c1ccccc1Cl)c1ccccc1 (stereo not given) | 40.4
O=C(C1CCOCC1)N1CCO[C@H]2[C@H](Oc3ccccn3)CC[C@@H]21 | -53.1
CN(C)CC1CSCCCN1C(=O)Nc1ccc(C(C)(C)C)cc1 (stereo not given) | -12.2
CCc1noc(CN2CCN(CCO)CC2)n1 | -176
CCc1ccc2nc(C)cc(C(=O)N[C@@H]3CCCNC3)c2c1 | 64.5
Cc1cccc(C2CCCCCN2Cc2cn(C)nc2C)c1 (stereo not given) | 35.4
Cc1cc(NCCNS(=O)(=O)c2cn(C)nc2C)c2ccccc2n1 | 3.35
Nc1nc2c(c(NC(Cn3cccn3)c3ccccc3)n1)CCNCC2 (stereo not given) | -40.8
CCO[C@H]1CC[C@H]2[C@@H]1OCCN2C(=O)COc1ccccc1 | -106
O=C(Nc1ccnc(OC2CCOC2)c1)c1ccccc1Cl (stereo not given) | -34.1
Cc1cc2n(n1)CC(CNCc1ccc(Oc3ccccc3)nc1)CN2 (stereo not given) | 58.9
Cc1cccc(CN2CCC3(CCN(Cc4ccccn4)C3)C2=O)c1 (stereo not given) | 27.8
CC1CCN(C(=O)C(C)N2CCN(c3nccs3)CC2)CC1 (stereo not given) | -55.4
CC(C)C(NCc1ccc(Cn2cncn2)cc1)c1ccc(F)cn1 (stereo not given) | -59.5
Cc1ccc(CN2CCOCC3(CCN(Cc4cccs4)C3)C2)o1 (stereo not given) | 41.9
CSc1ccc(C(=O)N2CCOCC2c2c(C)n[nH]c2C)o1 (stereo not given) | -159
Cc1nc2c(c(NCC(O)C(F)(F)F)n1)CCNCC2 (stereo not given) | -121
CN(CCc1ccccc1)Cc1c(C2CCNCC2)[nH]c2ncccc12 | 54.6
Cc1ccc(-c2nc(CN3CCc4c(ncn4C)C3)cs2)o1 | -159
N#Cc1ccc(CNCCc2cc(F)cc3c2OCOC3)cc1 | -105
COC(=O)NCC(=O)NCC1(c2c(F)cccc2F)CCCC1 | 69.7
O=C(Nc1cnn(COc2ccc(F)cc2Cl)c1)C1CC1 | 67.2
O=C(NCCO)NCC(c1ccccc1)N1CCc2sccc2C1 (stereo not given) | -6.62
O=C(CNCC1(O)CCCN(Cc2cccc(F)c2F)C1=O)NC1CC1 (stereo not given) | -93.9
